# Laboratory results reported in PubChem BioAssay AID652010 (The Scripps Research Institute Molecular Screening Center, 2013).
# In all, about 370,000 compounds went through this assay and about 4,100 (1.1%) were called active. The entries come from a sample that favours actives as a whole. A number with no mark means an inactive call.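 How the source made its calls: active means inhibition above the mean over all tested compounds plus 3 SD (cut at about 3.6% in these data); inactive means the rest.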
# Test: relief of DAX-1 repression of SF-1 activity – cell-based, luminescence, SF-1 (NR5A1), full-length DAX-1, primary screen (AID 652010);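 further: 0% = DAX-1 cells with DMSO and 100% = cells lacking DAX-1 with DMSO; higher inhibition means more luminescence from relief of DAX-1 repression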
# Conditions: HEK293T StAR-luciferase reporter, SF-1/DAX-1 repression relief; at 6.8 µM; hits give high values
row,Structure (SMILES),inhibition
1,CC(C)N1CCCCC(NC(=O)C(C)(C)C)C1=O (centres undefined),-0.67%
2,CCC(=O)Nc1ccc(-c2ccc(N3CCCCC3)nn2)cc1,4.53% (active)
3,Cc1ccc(NC(=O)CC2C(=O)N(Cc3ccccc3)C(=S)N2NC(=O)c2cccc(F)c2)c(C)c1 (centres undefined),-0.22%
4,CC(C)(C)OC(=O)NCCc1ccccc1/C=C/S(=O)(=O)NCc1ccc(F)cc1,-2.47%
5,COc1ccc(C(=O)NCC[N+](C)(C)C)cc1,4.67% (active)
6,O=C(Nc1ccc2c(c1)CCC2)c1ccc(Br)s1,11.2% (active)
7,O=C(Nc1ccccc1)Nc1nc2ccccc2s1,9.89% (active)
8,CC(C)CNc1cccc2c1S(=O)(=O)N(Cc1cn(Cc3ccc(Cl)cc3)nn1)Cc1ccccc1O2,-0.85%
9,Cc1ccc(-n2c(SCC(=O)Nc3cccc4ccccc34)nnc2-c2ccccn2)cc1,-0.57%
10,Cc1nc(N)sc1N=Nc1c(C)n(C)n(-c2ccccc2)c1=O,0.04%
11,O=C(N/N=C/c1sc(N2CCCCC2)nc1-c1cccs1)c1cccnc1,-1.84%
12,CC(=O)C1=C(C)N(Cc2ccc(Cl)cc2)C(=S)NC1c1ccc(F)cc1 (centres undefined),0.31%
13,Fc1cnc(N2CCOCC2)nc1NCc1ccccc1,0.22%
14,COc1cccc(C(NC(C)=O)c2nc(-c3cnc4ccccc4c3)cs2)c1 (centres undefined),-0.06%
15,O=C(Nc1ccc([N+](=O)[O-])cc1)OCCc1ccccn1,-0.01%
16,C=CCn1c(SCC(=O)NCCCO)nc2sc3c(c2c1=O)CCC3,0.03%
17,C=C(C)C#CC(Cc1ccccc1)N(CC1CC1)/C(N)=N/C(=O)OCc1ccccc1 (centres undefined),-1.59%
18,CCOC(=O)C1CSCCS(=O)(=O)N1Cc1ccc(Cl)cc1 (centres undefined),-1.28%
19,Cc1ccc(NC(=O)Cc2cccc(F)c2)c(S(=O)(=O)N2CCOCC2)c1,-1.09%
20,COc1ccc(N2CCN(CCNS(=O)(=O)c3ccc(Cl)s3)CC2)cc1,-1.29%
21,O=C(N1CCOCC1)N1CC[C@H]2[C@H](CCCN2Cc2ccc(F)cc2)C1,0.58%
22,CN1CCN(NC(=O)c2ccc(S(=O)(=O)N3CCCCCC3)cc2)CC1,-0.23%
23,Cc1c(NC(=O)C(=O)N/N=C/c2cccs2)c(=O)n(-c2ccccc2)n1C,0.14%
24,COC(=O)c1c(C(=O)OC)c2n(c1C)CCS2,0.03%
